Assay outcomes deposited in PubChem BioAssay by National Center for Advancing Translational Sciences (NCATS).
Many of the other results were omitted from the sample, so hits are more common in it than they were.
APE1 inh = qHTS Assay for Inhibitors of the Human Apurinic/apyrimidinic Endonuclease 1 (APE1); DNA repair nuclease/redox regulator APEX1 (Homo sapiens), P27695; recombinant APE1, TAMRA/BHQ-2 abasic DNA cleavage fluorescence; 350,000 tested, 0.35% active; AID 2517, 2012; Potency, µM (titrated, usually from 65.8 µM), usual class: inhibitors; note: nearly all actives have a fitted effect of over 55% in size
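Endonuclease cleavage of a quenched abasic-site DNA duplex (50 nM) by APE1 (0.75 nM) was tracked by TAMRA dequenching. Compounds were preincubated with enzyme 15 min at room temperature; data normalized to buffer-only and DMSO wells plus NSC13755 control.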
RECQ1 inh = qHTS Assay for Inhibitors of RecQ-Like Dna Helicase 1 (RECQ1) | 240,000 tested, 0.54% active | Potency, µM (highest dose often 57.3 µM), actives largely listed as inhibitors | ATP-dependent DNA helicase Q1 (Homo sapiens), P46063 | RECQ1 DNA unwinding, red fluorescence kinetic read; note: nearly all actives have a fitted effect of over 30% in size
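RECQ1T1 50 nM; forked duplex (20 bp + 30-nt ss tails) 200 nM, ATP 2 mM final; pH 8.0, 2 mM MgCl2, 2.5 ug/ml poly(dI-dC); 15 min compound preincubation; discontinuous kinetic read over 2 h at RT.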
BLM inh = qHTS Assay for Inhibitors of Bloom's syndrome helicase (BLM). recombinant BLM DNA unwinding, fluorescence dequenching. Potency, µM (top dose mostly 56.1 µM), hits mostly inhibitors. 350,000 tested, 0.2% active. RecQ-like DNA helicase BLM (Homo sapiens), P54132; note: nearly all actives have a fitted effect of over 35% in size
Target sequence (P54132 whole entry, looked up): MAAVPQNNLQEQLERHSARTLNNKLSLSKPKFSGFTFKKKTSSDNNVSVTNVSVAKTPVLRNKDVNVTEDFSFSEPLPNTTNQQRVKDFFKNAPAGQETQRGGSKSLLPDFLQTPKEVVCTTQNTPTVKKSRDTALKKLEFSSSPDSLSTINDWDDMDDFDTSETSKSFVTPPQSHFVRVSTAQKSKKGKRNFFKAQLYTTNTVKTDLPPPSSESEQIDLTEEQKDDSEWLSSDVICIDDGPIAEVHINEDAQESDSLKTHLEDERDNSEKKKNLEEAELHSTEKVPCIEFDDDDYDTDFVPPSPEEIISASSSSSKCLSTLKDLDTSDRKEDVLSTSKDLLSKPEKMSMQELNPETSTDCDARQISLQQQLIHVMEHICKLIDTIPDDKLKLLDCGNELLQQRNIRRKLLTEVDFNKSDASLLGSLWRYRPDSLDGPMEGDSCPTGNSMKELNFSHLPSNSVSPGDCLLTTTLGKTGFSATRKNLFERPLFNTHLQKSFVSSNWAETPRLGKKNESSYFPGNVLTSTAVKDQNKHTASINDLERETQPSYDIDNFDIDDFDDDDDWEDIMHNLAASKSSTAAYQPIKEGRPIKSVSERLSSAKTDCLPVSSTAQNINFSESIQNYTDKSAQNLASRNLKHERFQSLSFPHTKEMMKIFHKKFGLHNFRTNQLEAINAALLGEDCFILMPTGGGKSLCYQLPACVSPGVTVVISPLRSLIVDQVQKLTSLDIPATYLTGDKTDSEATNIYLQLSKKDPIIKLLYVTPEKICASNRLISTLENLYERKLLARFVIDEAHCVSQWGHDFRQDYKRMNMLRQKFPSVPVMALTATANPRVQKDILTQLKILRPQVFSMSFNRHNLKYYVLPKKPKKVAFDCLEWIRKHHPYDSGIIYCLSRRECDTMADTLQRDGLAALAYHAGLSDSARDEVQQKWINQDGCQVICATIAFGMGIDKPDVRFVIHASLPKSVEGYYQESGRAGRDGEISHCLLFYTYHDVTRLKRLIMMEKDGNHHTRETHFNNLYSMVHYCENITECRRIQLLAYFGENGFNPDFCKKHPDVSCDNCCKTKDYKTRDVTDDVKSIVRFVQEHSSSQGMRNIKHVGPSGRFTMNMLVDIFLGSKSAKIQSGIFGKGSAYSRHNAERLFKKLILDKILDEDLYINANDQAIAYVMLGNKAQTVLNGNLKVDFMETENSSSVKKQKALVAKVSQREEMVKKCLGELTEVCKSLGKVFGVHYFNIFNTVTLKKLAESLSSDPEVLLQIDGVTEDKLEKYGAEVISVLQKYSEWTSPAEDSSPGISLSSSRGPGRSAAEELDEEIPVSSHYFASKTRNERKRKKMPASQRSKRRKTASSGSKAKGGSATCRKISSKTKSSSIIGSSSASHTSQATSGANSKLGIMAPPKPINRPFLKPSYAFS
TDP1 block = qHTS Assay for Inhibitors of Tyrosyl-DNA Phosphodiesterase (TDP1). recombinant TDP1, AlphaScreen DNA substrate cleavage. 350,000 tested, 0.28% active. Potency, µM (doses to about 130 µM), usual class: inhibitors. AID 485290, 2010. Tyrosyl-DNA phosphodiesterase 1 (Homo sapiens), Q9NUW8; note: nearly all actives have a fitted effect of over 40% in size
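Here, a 5' biotin and 3' phosphotyrosine-FITC DNA oligonucleotide reports Tdp1 activity: intact substrate bridges AlphaScreen beads, while cleavage leaves a 3' phosphate and drops signal. All incubations at room temperature.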
L3MBTL1 inh = qHTS Assay for the Inhibitors of L3MBTL1. Lethal(3)malignant brain tumor-like protein 1 (Homo sapiens), Q9Y468. AlphaScreen L3MBTL1–H3K9me1 peptide binding. Potency, µM (titrated, usually from 57.1 µM), most hits filed as inhibitors. 230,000 tested, 0.66% active; note: nearly all actives have a fitted effect of over 60% in size
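Displacement of a biotinylated histone H3(1-15) peptide monomethylated at Lys9 (75 nM) from L3MBTL1 (50 nM) was measured by AlphaScreen after a 30 min room-temperature compound incubation; cefsulodin titration served as intraplate control.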
JMJD2E inh = qHTS Assay for Inhibitors of Human Jumonji Domain Containing 2E (JMJD2E). JMJD2E catalytic domain, FDH-coupled NADH fluorescence (FDH is formaldehyde dehydrogenase). Potency, µM (highest dose often 57.1 µM), most hits filed as inhibitors. 230,000 tested, 1.6% active. AID 2147, 2009; active = well fitted inhibition curve with a large enough effect, not every such curve was filed as active; inconclusive = small, poorly fitted or top-dose-only effect, or another doubt; inactive = no such curve, though single readings can be large or run the other way; note: nearly all actives have a fitted effect of over 50% in size
Numbers stand for hits; - = inactive; ? = inconclusive; . = not tested or not shown; ! = a repeat was not active; [ ] = remark or other dose. Unless noted, calls come from the whole dose curve; as a rule, active = well fitted curve in the direction sought with a large enough effect; inconclusive = small, poorly fitted or top-dose-only effect, or another doubt; inactive = no such curve, though single readings can be large; an effect the other way counts as inactive or inconclusive.

SMILES	APE1 inh	RECQ1 inh	BLM inh	TDP1 block	L3MBTL1 inh	JMJD2E inh
OCCN(Cc1ccccc1)Cc1ccccc1Cl	-	-	-	?	-[11.4 µM]	?
COC(=O)c1c(NC(=O)COC(=O)[C@@H](NS(=O)(=O)c2cccc(Cl)c2)C(C)C)sc2c1CCC2	-	-	-	-	-	?
CC[C@]12c3[nH]c4cc(-c5ccco5)ccc4c3CCN1C(=O)[C@@H](CC(=O)NCc1ccco1)C[C@@H]2C(=O)N1CCN(C(=O)c2ccco2)CC1	-	.	.	-	35.5µM	.
CC(=O)NCc1cc(Cl)c2cccnc2c1O	-	.	.	.	22µM	.
O=c1cc(-c2ccc(O)c(O)c2)oc2cc(OC3OC(CO)C(O)C(O)C3O)cc(O)c12 (stereo not given)	?	20µM	-	-	.	11µM
CSc1nc(SCCO)c2sc3nc(-c4ccco4)c4c(c3c2n1)CC(C)(C)OC4	?	12.6µM	12.6µM	.	-	?
COc1ccc(C2=Nn3c(nnc3-c3ccco3)SC2)cc1	-	-	-	-	.	-
Cc1ccc(S(=O)(=O)N(C(=O)c2ccco2)c2cc3sc(=O)oc3c3ccccc23)cc1	-	-	-	-	-	14.1µM
COc1cc(/C=C2\SC(=O)N(CC(=O)Nc3ccc(C)cc3)C2=O)cc(Cl)c1OCC(=O)O	5.3µM	.	10µM	.	?	.
CC(C)CC(=O)N[C@H](C(=O)N[C@H](C(=O)N[C@@H](CC(C)C)[C@@H](O)CC(=O)N[C@@H](C)C(=O)N[C@@H](CC(C)C)[C@@H](O)CC(=O)O)C(C)C)C(C)C	-	31.6µM!	-	?	-	-
O=C(CNC(=O)Cc1ccccc1)N=Nc1c(O)[nH]c2ccccc12	-	.	-	-	.	.
O=C(Cc1ccc(Cl)cc1)SCc1ccccc1	-	.	.	31.6µM	-	.
Cc1cc(/C=C2\SC(=S)NC2=O)c(C)n1-c1cccc(O)c1	-	-	-	-	-	-
CSc1ccc(CCNC(=O)c2ccc3c(c2)nc2n3CCC(C)C2)cc1 (stereo not given)	.	.	-	-	.	.
O=C(O)c1cccc(NC(=O)c2ccc3c(c2)C(=O)N(Cc2ccco2)C3=O)c1	-	-	-	50.1µM	-	-
CC(C)=CCc1c(O)cc2oc3c(CC=C(C)C)c(O)c(O)c(CC=C(C)C)c3c(=O)c2c1O	?	-	?	.	.	28.2µM
O=C(OCCCOC(=O)c1ccccc1O)c1ccccc1O	-	.	-	18µM	.	.
CC(C)(C)N[S+](=O)([O-])c1cccc(-c2nnc(SCc3ccc(C(=O)O)cc3)n2-c2ccc(F)cc2)c1	-	.	.	.	.	.
CC[C@H](C)[C@H](NC(=O)[C@@H](NC(=O)[C@@H](CC(=O)NO)Cc1ccccc1)[C@@H](C)CC)C(=O)O	-	-	-	-	.	.
Cc1ccc2ncccc2c1	-	-	.	-	-	.
CCCCCCCC/C=C\CCCCCCCC(=O)NCCc1ccc(O)c(O)c1	?	-	-	-	-	20µM!
CN(c1nnc(NC(=O)Nc2ccc(Br)cc2)s1)C1CCCCC1	.	.	-	-	.	.
COc1cc(/C=C2\SC(=Nc3ccccc3)NC2=O)cc(Cl)c1O	-	.	-	.	.	.
Cc1ccccc1-n1c(C)cc(/C=N/Nc2ccc([N+](=O)[O-])cn2)c1C	-	-	-	-	.	-
COc1cccc2c1cc1c(=O)n(CC(=O)N3CCN(c4cccc(C)c4)C(C)C3)nc(C)n12 (stereo not given)	.	.	-	-	.	.
SMILES	APE1 inh	RECQ1 inh	BLM inh	TDP1 block	L3MBTL1 inh	JMJD2E inh
Nc1ccc(Cl)cc1Cl	-	-	.	-	.	.
O=c1[nH][nH]c(=S)n1C1CCCCC1	-	-	-	-	-	2.82µM
CC(C)CN(CC(C)C)c1nc(N)c(C#N)c(CC#N)c1C#N	-	28.2µM	-	-	-	?
Cc1nc(C)c(/C(O)=C\c2nc3ccc([N+](=O)[O-])cc3oc2=O)o1	-	-	-	.	.	20µM
COc1ccc(/C(C)=N/NC(=O)c2cccc(S(=O)(=O)N3CCCC3)c2)c(O)c1	-	.	.	.	6.31µM	.
CCN(CC)CCOC(=O)c1ccc(NC(=O)CCCN2C(=O)S/C(=C/c3ccc(OC)cc3)C2=S)cc1	34µM	.	-	-	.	.
Oc1c(Cl)cc(CN2CCCCC2)c2cccnc12	-	.	-	.	.	.
COc1ccc(N=C2NC(=O)/C(=C/c3ccco3)S2)cc1	-	-	-	-	.	?
Cc1cccc(-n2c(O)c(C=Nc3ccccc3O)c3ccccc3c2=O)n1	?	-	16µM	.	-	-
C/C=C/OC(=O)NC(c1ccccc1)[C@]1(C(C)=O)CCCC1=O (stereo not given in full)	?	-[11.5 µM]	-[12.4 µM]	-[21 µM]	.	.
COc1ccccc1-c1nc2s/c(=C\c3cccs3)c(=O)n2n1	-	-	-	-	.	?
C/C(=N/NC(=O)c1ccncc1)c1cc2ccc(O)cc2oc1=O	-	-	-	-	-	?
CCNc1nc(NCC)n2c(SCC(=O)Nc3ccccc3C(F)(F)F)nnc2n1	21.2µM	.	.	.	?	.
NS(=O)(=O)c1ccc(CCNS(=O)(=O)c2cccc(C(=O)O)c2)cc1	-	-	-	79.4µM	-	-
O=C(CN1c2cccc3cccc(c23)S1(=O)=O)NCc1ccc(F)cc1	-	.	.	-	-	.
O=C(CN1CCSc2ccccc21)NCc1ccccc1F	.	.	-	-	.	.
C/C(=N\Nc1ccc(C(=O)O)cc1)c1ccc(Br)cc1	25µM	-	-	.	?	-
CCc1ccc(C(=O)c2cn(CC(=O)Nc3ccc4c(c3)OCO4)c3ccc(OC)cc3c2=O)cc1	.	.	14µM	.	.	.
COc1ccc(OC)c(CCNC(=O)Cn2sc3nc(C)cc(C)c3c2=O)c1	?	-	-	-	.	28.2µM
O=C1/C(=C\c2cc([N+](=O)[O-])ccc2O)SC(=S)N1Cc1ccc(Cl)cc1	?	.	32µM	.	.	.
Cc1ccc2c3c(cccc13)-c1ccccc1C2=O	-	-	-	-	-	?
CC1(C)S[C@H]2[C@@H](NC(=O)C(N)c3ccccc3)C(=O)N2[C@H]1C(=O)O (stereo not given in full)	20µM	?	-	?	.	?
N#Cc1nc(Nc2cc(Cl)cc(Cl)c2)nc(NC2CCCC2)n1	.	.	.	-	.	.
Clc1cccc(Cl)c1CNc1ccc(N2CCCC2)cc1	?	-	-	-	?	12.6µM
COc1ccc(C(=O)Oc2c(CN3CCOCC3)cc(Cl)c3cccnc23)cc1	-	-	-	-	.	?
O=c1c(O[C@@H]2O[C@H](CO)[C@@H](O)[C@H](O)[C@H]2O)c(-c2ccc(O)c(O)c2)oc2cc(O)cc(O)c12	?	-	-	-	.	13µM
C/C(=N\NC(=O)c1cc(-c2cccs2)nc2ccccc12)c1ccccn1	-	-	-	-	28.2µM	?
